Data reported in the supplement of paper PMC10849652.
The full data set covers some 7,900 targets. This sample favours those with a hit. About 0.6% of all pairs of compound and target were hits.

Compound: Cc1ncc(-c2ccnc(Nc3ccc(S(C)(=O)=O)cc3)n2)n1C(C)C
Experiment: log2 fold change, soluble protein after heating vs DMSO (PISA); higher = thermal stabilisation; K562 cells, 10 uM, 30 min; active = over 0.2 and 3.5 SD of the protein, either way, in both replicates (recomputed)
Outline: (§1)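 For each measurement, 10 μM compound was applied for 30 min to K562 cells at 2×10^6 cells/mL. Aliquots were heated for 3 min across 48°C-58°C, pooled, and extracted in PBS with 0.5% NP-40 at 4°C; the supernatant after 21,000xg for 90 min was soluble protein. This was quantified by TMTpro 16plex LC-MS/MS with channel sums equalised, and thermal stability was reported relative to control samples from duplicates, on a log2 fold-change scale.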

Chain of UniProt Q13422 (Q13422 whole entry, looked up): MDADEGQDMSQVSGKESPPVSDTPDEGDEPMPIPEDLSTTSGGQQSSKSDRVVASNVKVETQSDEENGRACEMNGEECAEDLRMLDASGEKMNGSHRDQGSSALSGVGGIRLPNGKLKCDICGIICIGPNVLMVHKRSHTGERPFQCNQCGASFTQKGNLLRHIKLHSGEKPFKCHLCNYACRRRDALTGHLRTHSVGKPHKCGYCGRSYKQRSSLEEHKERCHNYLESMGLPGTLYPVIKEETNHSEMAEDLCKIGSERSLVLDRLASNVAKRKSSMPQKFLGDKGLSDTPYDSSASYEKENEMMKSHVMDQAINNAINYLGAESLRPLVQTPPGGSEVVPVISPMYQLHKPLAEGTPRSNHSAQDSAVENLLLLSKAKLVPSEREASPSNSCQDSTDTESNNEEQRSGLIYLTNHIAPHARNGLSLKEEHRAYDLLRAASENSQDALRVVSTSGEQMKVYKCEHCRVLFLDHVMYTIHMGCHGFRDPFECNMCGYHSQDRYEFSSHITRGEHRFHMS
Chain of UniProt Q9Y5V3 (Q9Y5V3 whole entry, looked up): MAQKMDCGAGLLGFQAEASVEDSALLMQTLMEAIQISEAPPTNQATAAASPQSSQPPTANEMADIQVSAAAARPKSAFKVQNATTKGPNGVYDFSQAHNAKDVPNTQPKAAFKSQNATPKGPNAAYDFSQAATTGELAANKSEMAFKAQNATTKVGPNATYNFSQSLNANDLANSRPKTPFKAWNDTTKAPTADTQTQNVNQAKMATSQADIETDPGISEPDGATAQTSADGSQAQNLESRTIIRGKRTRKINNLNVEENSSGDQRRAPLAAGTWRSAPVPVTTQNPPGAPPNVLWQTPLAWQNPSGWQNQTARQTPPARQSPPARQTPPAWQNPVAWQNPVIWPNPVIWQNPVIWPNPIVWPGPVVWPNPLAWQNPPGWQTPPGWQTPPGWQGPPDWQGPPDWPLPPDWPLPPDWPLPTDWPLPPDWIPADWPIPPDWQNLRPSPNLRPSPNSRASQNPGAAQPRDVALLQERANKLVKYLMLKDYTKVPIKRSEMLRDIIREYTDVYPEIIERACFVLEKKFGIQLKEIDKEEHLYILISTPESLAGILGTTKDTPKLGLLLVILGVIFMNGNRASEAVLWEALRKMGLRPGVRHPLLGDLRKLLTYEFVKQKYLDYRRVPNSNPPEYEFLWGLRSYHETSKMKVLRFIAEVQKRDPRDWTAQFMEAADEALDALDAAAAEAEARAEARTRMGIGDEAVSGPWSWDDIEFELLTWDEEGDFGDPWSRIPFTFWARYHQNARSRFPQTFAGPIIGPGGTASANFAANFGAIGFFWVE
Chain of UniProt Q2M2Z5 (Q2M2Z5 whole entry, looked up): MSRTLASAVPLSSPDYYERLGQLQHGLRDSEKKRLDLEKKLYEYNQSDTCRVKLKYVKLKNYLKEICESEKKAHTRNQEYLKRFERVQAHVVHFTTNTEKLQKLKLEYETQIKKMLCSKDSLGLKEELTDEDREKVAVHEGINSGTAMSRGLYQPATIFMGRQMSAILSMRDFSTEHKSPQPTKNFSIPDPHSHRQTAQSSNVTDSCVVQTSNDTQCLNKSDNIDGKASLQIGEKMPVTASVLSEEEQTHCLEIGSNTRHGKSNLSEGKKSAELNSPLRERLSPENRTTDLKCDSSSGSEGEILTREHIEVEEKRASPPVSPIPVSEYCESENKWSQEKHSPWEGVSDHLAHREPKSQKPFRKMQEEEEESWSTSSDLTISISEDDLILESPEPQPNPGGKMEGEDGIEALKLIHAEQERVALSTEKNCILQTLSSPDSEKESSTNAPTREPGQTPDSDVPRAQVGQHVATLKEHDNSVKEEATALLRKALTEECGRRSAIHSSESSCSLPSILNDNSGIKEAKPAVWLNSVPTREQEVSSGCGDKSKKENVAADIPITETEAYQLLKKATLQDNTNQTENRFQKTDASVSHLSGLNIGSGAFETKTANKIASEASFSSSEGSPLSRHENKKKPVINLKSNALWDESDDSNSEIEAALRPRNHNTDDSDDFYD
Chain of UniProt P27816 (P27816 whole entry, looked up): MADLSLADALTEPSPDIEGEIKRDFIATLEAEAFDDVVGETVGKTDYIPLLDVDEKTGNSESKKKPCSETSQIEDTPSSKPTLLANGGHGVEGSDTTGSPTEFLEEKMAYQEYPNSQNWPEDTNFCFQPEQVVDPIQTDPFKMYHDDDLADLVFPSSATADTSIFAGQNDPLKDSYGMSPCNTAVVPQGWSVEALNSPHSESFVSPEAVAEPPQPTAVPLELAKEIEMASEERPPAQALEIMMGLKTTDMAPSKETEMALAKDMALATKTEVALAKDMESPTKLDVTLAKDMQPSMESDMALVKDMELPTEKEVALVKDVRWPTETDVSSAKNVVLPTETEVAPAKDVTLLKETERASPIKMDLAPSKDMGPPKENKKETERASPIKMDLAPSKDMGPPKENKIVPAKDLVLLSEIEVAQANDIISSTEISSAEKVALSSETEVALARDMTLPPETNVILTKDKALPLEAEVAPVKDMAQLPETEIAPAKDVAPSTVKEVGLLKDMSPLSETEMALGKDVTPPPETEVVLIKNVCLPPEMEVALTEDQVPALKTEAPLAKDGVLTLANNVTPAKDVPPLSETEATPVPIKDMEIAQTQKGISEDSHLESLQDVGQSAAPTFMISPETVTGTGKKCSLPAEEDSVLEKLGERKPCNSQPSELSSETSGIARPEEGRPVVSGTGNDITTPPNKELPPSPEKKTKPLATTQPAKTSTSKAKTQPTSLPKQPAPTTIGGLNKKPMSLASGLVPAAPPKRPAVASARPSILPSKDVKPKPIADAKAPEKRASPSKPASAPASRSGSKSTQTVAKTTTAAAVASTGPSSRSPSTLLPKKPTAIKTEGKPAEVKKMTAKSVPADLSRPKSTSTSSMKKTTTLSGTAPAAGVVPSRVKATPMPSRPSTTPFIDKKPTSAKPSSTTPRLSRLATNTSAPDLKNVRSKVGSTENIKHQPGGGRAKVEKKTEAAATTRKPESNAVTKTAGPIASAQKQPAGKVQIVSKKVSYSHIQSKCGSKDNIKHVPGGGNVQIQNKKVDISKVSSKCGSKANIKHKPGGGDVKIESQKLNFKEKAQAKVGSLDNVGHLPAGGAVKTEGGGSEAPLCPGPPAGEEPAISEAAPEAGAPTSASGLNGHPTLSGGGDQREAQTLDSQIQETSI
Chain of UniProt Q9P244 (Q9P244 whole entry, looked up): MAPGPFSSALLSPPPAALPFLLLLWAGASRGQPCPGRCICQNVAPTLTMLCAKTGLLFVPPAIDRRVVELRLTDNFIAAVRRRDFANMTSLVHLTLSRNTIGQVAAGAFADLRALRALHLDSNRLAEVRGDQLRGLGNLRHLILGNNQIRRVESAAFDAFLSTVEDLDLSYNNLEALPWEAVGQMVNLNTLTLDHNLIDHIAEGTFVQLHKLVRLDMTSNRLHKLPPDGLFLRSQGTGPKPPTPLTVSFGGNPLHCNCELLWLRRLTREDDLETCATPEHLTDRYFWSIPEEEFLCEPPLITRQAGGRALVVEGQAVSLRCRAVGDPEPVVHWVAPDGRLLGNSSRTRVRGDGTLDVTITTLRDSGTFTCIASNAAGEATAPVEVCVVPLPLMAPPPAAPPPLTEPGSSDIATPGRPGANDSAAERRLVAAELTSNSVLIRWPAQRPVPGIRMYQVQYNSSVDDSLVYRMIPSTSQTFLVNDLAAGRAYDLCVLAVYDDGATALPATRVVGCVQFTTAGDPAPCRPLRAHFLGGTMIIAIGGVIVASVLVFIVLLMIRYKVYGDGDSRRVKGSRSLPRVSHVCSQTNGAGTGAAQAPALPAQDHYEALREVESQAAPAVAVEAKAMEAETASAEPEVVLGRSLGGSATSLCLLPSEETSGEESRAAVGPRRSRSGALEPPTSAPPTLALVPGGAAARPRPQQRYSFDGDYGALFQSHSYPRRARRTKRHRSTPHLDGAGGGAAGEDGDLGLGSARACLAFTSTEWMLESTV
Chain of UniProt P07948 (P07948 whole entry, looked up): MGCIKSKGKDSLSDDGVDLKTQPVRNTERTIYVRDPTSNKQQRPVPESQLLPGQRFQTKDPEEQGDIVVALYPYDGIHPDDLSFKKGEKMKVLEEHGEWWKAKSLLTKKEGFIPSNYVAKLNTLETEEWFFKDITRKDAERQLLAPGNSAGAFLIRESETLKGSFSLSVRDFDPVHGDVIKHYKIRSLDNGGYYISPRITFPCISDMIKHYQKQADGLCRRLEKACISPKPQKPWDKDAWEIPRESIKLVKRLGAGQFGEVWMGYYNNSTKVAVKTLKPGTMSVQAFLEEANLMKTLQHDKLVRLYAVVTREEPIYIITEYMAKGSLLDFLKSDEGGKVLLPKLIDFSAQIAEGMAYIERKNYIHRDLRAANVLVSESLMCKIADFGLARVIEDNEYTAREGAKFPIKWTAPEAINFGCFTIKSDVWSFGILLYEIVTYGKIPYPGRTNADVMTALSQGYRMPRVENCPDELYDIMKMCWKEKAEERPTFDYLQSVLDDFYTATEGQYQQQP
Chain of UniProt P51884 (P51884 whole entry, looked up): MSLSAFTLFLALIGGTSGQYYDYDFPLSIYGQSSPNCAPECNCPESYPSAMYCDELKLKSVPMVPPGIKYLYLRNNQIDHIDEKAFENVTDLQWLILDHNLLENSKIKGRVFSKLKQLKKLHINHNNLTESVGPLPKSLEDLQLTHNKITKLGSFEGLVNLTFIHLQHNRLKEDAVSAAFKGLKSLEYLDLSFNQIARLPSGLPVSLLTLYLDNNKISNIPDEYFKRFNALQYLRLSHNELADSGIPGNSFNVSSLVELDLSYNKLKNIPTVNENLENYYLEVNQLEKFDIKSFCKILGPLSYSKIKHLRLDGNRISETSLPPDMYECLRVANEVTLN
Chain of UniProt Q9UPY8 (Q9UPY8 whole entry, looked up): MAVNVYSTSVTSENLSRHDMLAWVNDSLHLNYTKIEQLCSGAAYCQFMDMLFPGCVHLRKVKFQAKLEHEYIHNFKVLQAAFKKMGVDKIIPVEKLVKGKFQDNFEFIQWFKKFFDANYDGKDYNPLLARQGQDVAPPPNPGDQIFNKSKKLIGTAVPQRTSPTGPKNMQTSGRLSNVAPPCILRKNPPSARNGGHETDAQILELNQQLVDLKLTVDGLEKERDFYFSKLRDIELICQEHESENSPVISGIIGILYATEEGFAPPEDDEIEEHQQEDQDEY

Target	log2 fold change
ITGA2B (UniProt P08514)	-0.151 (inactive)
LUM (UniProt P51884)	0.257 (inactive)
MAP4K2 (UniProt Q12851)	-0.13 (inactive)
LYN isoform 2 (UniProt P07948)	-0.006 (inactive)
MAPRE3 isoform 2 (UniProt Q9UPY8)	-0.118 (inactive)
MARCHF3 (UniProt Q86UD3)	0.036 (inactive)
MAP3K20 isoform 2 (UniProt Q9NYL2)	-0.07 (inactive)
MAP4 isoform 5 (UniProt P27816)	0 (inactive)
IKZF1 isoform 2 (UniProt Q13422)	0.043 (inactive)
MAP4K4 isoform 6 (UniProt O95819)	0.008 (inactive)
MAGED1 isoform 2 (UniProt Q9Y5V3)	-0.082 (inactive)
LOX (UniProt P28300)	0.12 (inactive)
ILF3 (UniProt Q12906)	0.364 (inactive)
MED17 (UniProt Q9NVC6)	-0.108 (inactive)
MAN2B2 (UniProt Q9Y2E5)	-0.023 (inactive)
MED29 (UniProt Q9NX70)	-0.14 (inactive)

Compound: Cn1cc(-c2ccc3c(c2)CCN3C(=O)Cc2cccc(C(F)(F)F)c2)c2c(N)ncnc21
Experiment: as above
Outline: as §1

Target	log2 fold change
ITGA2B (UniProt P08514)	-0.122 (inactive)
IGFBP6 (UniProt P24592)	0.152 (inactive)
LUM (UniProt P51884)	0.177 (inactive)
MAP4K2 (UniProt Q12851)	-0.135 (inactive)
LYN isoform 2 (UniProt P07948)	0 (inactive)
MAPRE3 isoform 2 (UniProt Q9UPY8)	-0.028 (inactive)
KIF13A isoform 4 (UniProt Q9H1H9)	0.069 (inactive)
LSR isoform 3 (UniProt Q86X29)	0.026 (inactive)
LRRFIP1 isoform 4 (UniProt Q32MZ4)	-0.226 (inactive)
IKZF1 isoform 2 (UniProt Q13422)	-0.026 (inactive)
MAP2K5 (UniProt Q13163)	0.06 (inactive)
MAP4K4 isoform 6 (UniProt O95819)	0.1 (inactive)
ING5 (UniProt Q8WYH8)	0.164 (inactive)
MAGED1 isoform 2 (UniProt Q9Y5V3)	0.111 (inactive)
MAML1 (UniProt Q92585)	0.087 (inactive)
IKZF1 (UniProt R9R4D9)	-0.044 (inactive)
LRFN1 (UniProt Q9P244)	0.178 (inactive)
MFSD12 isoform 3 (UniProt Q6NUT3)	-0.124 (inactive)
LEPROT (UniProt O15243)	-0.193 (inactive)
MED17 (UniProt Q9NVC6)	-0.033 (inactive)
KIZ (UniProt Q2M2Z5)	-0.446 (inactive)
IGFBP3 isoform 2 (UniProt P17936)	0.106 (inactive)

Compound: Cn1cc(-c2ccc3nnc(C(F)(F)c4ccc5ncccc5c4)n3n2)cn1
Experiment: as above
Outline: as §1

Target	log2 fold change
ITGA2B (UniProt P08514)	-0.051 (inactive)
MAPK11 (UniProt Q15759)	-0.024 (inactive)
IGFBP6 (UniProt P24592)	0.006 (inactive)
LUM (UniProt P51884)	-0.075 (inactive)
LDLRAP1 (UniProt Q5SW96)	0.14 (inactive)
MAP4 isoform 5 (UniProt P27816)	-0.037 (inactive)
ITPRID2 (UniProt P28290)	-0.032 (inactive)
IKZF1 isoform 2 (UniProt Q13422)	0.015 (inactive)
LRRCC1 (UniProt Q9C099)	0.063 (inactive)
MAP2K5 (UniProt Q13163)	0 (inactive)
MAML1 (UniProt Q92585)	-0.009 (inactive)
LRFN1 (UniProt Q9P244)	0.011 (inactive)
MED17 (UniProt Q9NVC6)	-0.069 (inactive)
MAN2B2 (UniProt Q9Y2E5)	-0.088 (inactive)
KIZ (UniProt Q2M2Z5)	0.196 (inactive)
KIF21A (UniProt H0YI78)	0.134 (inactive)

Compound: Cn1cncc1[C@@](N)(c1ccc(Cl)cc1)c1ccc2c(c1)c(-c1cccc(Cl)c1)cc(=O)n2C [tipifarnib]
Experiment: as above
Outline: as §1

Target	log2 fold change
ITGA2B (UniProt P08514)	0.073 (inactive)
LUM (UniProt P51884)	0.055 (inactive)
MAP4K2 (UniProt Q12851)	-0.048 (inactive)
LYN isoform 2 (UniProt P07948)	0.075 (inactive)
MAPRE3 isoform 2 (UniProt Q9UPY8)	0.201 (inactive)
MARCHF3 (UniProt Q86UD3)	0.001 (inactive)
MAP3K20 isoform 2 (UniProt Q9NYL2)	0.138 (inactive)
LSR isoform 3 (UniProt Q86X29)	0.101 (inactive)
MAP4 isoform 5 (UniProt P27816)	0.066 (inactive)
ITPRID2 (UniProt P28290)	-0.056 (inactive)
ING5 (UniProt Q8WYH8)	0.045 (inactive)
MAGED1 isoform 2 (UniProt Q9Y5V3)	-0.104 (inactive)
IKZF1 (UniProt R9R4D9)	-0.119 (inactive)
LRFN1 (UniProt Q9P244)	-0.026 (inactive)
MED17 (UniProt Q9NVC6)	0.077 (inactive)
MAN2B2 (UniProt Q9Y2E5)	0.093 (inactive)
KIZ (UniProt Q2M2Z5)	0.217 (inactive)
MED29 (UniProt Q9NX70)	0.169 (inactive)
IGFBP3 isoform 2 (UniProt P17936)	-0.087 (inactive)
